Source: PubChem BioAssay (National Center for Advancing Translational Sciences (NCATS))
A selection: hits, their analogues and other compounds. The true share with any hit is near 11%.
RORgamma inh: inhibitors of mouse ROR gamma transcriptional activity | P51450 | AID 2551 | actives 5.4% (n = 310,000) | Potency, µM (highest dose often 53.6 µM), for the others: at the top dose activity change, negative = inhibition, hits mostly inhibitors | Drosophila S2 Gal4-RORgamma UAS-luciferase reporter, 20 h; note: potency is the fitted concentration of half-maximal effect; % is set by controls: 0 for no effect and ±100 for the full control effect; nearly all actives have a fitted effect of over 60% in size
Target sequence (P51450 whole entry, looked up, the tested form may be a part): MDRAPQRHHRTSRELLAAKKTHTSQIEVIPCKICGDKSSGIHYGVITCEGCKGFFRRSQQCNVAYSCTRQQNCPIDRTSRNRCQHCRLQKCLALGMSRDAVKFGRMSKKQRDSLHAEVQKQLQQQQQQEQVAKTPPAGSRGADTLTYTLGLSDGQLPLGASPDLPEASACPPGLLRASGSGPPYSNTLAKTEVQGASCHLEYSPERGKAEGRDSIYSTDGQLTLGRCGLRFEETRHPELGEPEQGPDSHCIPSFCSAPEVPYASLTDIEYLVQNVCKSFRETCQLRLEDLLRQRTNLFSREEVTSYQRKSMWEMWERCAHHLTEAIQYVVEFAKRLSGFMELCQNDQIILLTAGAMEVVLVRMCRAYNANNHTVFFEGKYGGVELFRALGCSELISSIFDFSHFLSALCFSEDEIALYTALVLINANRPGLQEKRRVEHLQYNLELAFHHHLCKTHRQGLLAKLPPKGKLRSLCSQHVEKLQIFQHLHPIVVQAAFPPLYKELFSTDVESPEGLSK
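Stably transfected Drosophila Schneider cells are the test system, with ROR gamma fused to Gal4 and luciferase under UAS control; luminescence is read after 20 hr of 700 uM copper sulfate induction at ambient temperature.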
SW480 rerep: inducers of DNA re-replication in SW480 colon cancer cells | SW480 DNA re-replication, Hoechst DNA content imaging, 48 h | Potency, µM (doses to about 46.1 µM), for the others: at the highest dose re-replication activation, hits mostly activators | actives 1.8% (n = 340,000); note: potency is the fitted concentration of half-maximal effect; % of control where 0% means no effect; nearly all actives have a fitted effect of over 55% in size
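Treated cells incubate 48 hr (37 C, 5% CO2), are stained 40 min with Hoechst, and nuclear fluorescence is enumerated; a rise in nuclei with high DNA signal marks re-replication.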
VP16 counter: Gal4-VP16 reporter inhibition counter-screen; Drosophila S2 Gal4-VP16 UAS-luciferase, luminescence, 20 h; Potency, µM (highest dose often 53.6 µM), for inactives: at the top dose activity, negative = inhibition, usual class: inhibitors; actives 3.5% (n = 310,000); AID 2546;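 note: Gal4-VP16 expression switched on by copper sulfate through the metallothionein promoter; potency is the fitted concentration of half-maximal effect; % is set by controls: 0 for no effect and ±100 for the full control effect; nearly all actives have a fitted effect of over 50% in size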
MCF10A rereplic: induces DNA re-replication in MCF 10a normal breast cells; actives 2.9% (n = 350,000); MCF 10A DNA re-replication, Hoechst nuclear intensity, 48 h; Potency, µM (series often up to 46.1 µM), for inactives: top-dose activity, positive = re-replication, actives largely listed as activators; AID 624296; note: potency is the fitted concentration of half-maximal effect; % of control where 0% means no effect; nearly all actives have a fitted effect of over 50% in size
IL1B secr inh: inhibitors of inflammasome signaling (IL-1 beta secretion) | THP-1 LPS/ATP IL-1B secretion, AlphaLISA, 16 h; hits give low values | activity change, % at 57.5 µM | actives 4.7% (n = 360,000); in the data active = activity change below about -50%; inconclusive = mostly about -30% to -49%; note: % is set by controls: 0 for no effect and ±100 for the full control effect
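THP-1 cells pretreated 1 hr with compounds (up to 57.5 uM final), then stimulated with LPS (250 ng/mL final) plus ATP (1.25 mM final); secreted IL-1B measured by AlphaLISA after 16 hr, decreased signal indicating inhibition.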
Starred values were filed as active, the others as inactive; [ ] = dose if it differs, or a comment. Unless noted, calls come from the whole dose curve; as a rule, active = well fitted curve in the direction sought with a large enough effect; inconclusive = small, poorly fitted or top-dose-only effect, or another doubt; inactive = no such curve, though single readings can be large; an effect the other way counts as inactive or inconclusive.

For NC(=S)N=Nc1c(O)[nH]c2cc(F)c(F)cc12 the results were RORgamma inh 3.2µM*, VP16 counter 5µM*, MCF10A rereplic -4% and IL1B secr inh 0.
Screening CCCCc1cc(=O)oc2cc(OCc3cc(OC)c(OC)c(OC)c3)c(Cl)cc12 returned RORgamma inh 17%, SW480 rerep 27%, VP16 counter 5%[0.365 µM], MCF10A rereplic 10µM* and IL1B secr inh 18.
Screening C=C(C)C(O)/C=C/c1cccc(OC)c1 (configuration not stated) returned RORgamma inh inconclusive and VP16 counter 30%[10 µM].
`O=C(N/N=C/c1cccs1)c1c[nH]c2ccccc12` gave RORgamma inh inconclusive, SW480 rerep -1%, VP16 counter 15%, MCF10A rereplic 3% and IL1B secr inh -10.
For CCn1nc(NC(=O)C(C)C)c2cc3ccc(C)cc3nc21 the results were RORgamma inh -1%, SW480 rerep inconclusive, VP16 counter -14%, MCF10A rereplic inconclusive and IL1B secr inh 27.
Screening COc1cc(NC(=O)C/C(C)=N/NC(=O)c2ccccn2)c(OC)cc1Cl returned RORgamma inh -26%, SW480 rerep -15%, VP16 counter 16%, MCF10A rereplic -1% and IL1B secr inh -59*.
`CCCCCC(=O)Nc1ccc(C(=O)CN2C(=O)NC3(CCCCCC3)C2=O)cc1` gave SW480 rerep inconclusive, MCF10A rereplic inconclusive and IL1B secr inh 95.
`Cc1cc(C(=O)OCC(=O)NC2CCCCC2)c(C)o1` gave RORgamma inh 12%, SW480 rerep -2%, VP16 counter 7%, MCF10A rereplic 0% and IL1B secr inh 4.
`Cc1ccc(/C=C/C(=O)NC(=S)N2CCN(c3ccc(F)cc3)CC2)cc1` gave RORgamma inh inconclusive, SW480 rerep -7%, VP16 counter -8%, MCF10A rereplic 5% and IL1B secr inh -1.
Screening COc1ncnc2c1ncn2CCCN1CCN(Cc2ccc(C)cc2)CC1 returned IL1B secr inh 38.
`O=C(CN1C(=O)S/C(=C/C=C/c2ccccc2)C1=O)Nc1ccc(C(=O)O)cc1` gave RORgamma inh 12%, SW480 rerep -6%, VP16 counter 4%, MCF10A rereplic inconclusive and IL1B secr inh -24.
`COC(=O)C1=C(C)N(Cc2ccccc2)C2=C3C(=O)N(C)C(=O)C3[C@@](O)(C(=O)OC)C(=O)N2C1c1ccccc1` (some centres not stated) gave RORgamma inh 6%[10 µM] and VP16 counter -7%[10 µM].
For CCOCc1c(C(=O)NCc2ccccc2CN2CCCC2)oc2ccccc12 the results were SW480 rerep inconclusive, MCF10A rereplic inconclusive and IL1B secr inh 12.
CCc1nc(SCC(=O)N2c3ccccc3CC2C)c2c(C)c(C)sc2n1 (configuration not stated) was read as RORgamma inh 37%, SW480 rerep 21µM*, VP16 counter inconclusive, MCF10A rereplic inconclusive and IL1B secr inh inconclusive.
For COc1cc(-c2cc(=O)c3ccccc3o2)ccc1O the results were RORgamma inh -21%, SW480 rerep -10%, VP16 counter -9%, MCF10A rereplic 7% and IL1B secr inh -14.
Cc1ccc(NC(=O)CCc2nnc3ccc(N4CCC5(CC4)OCCO5)nn23)nc1 was read as RORgamma inh -10%, SW480 rerep 2%, VP16 counter -1%, MCF10A rereplic -6% and IL1B secr inh -6.
For O=c1oc2ccccc2c(Nc2cc3ccccc3cc2O)c1[N+](=O)[O-] the results were RORgamma inh -10%, SW480 rerep inconclusive, VP16 counter -8%, MCF10A rereplic 2.1µM* and IL1B secr inh 55.
CCC(=C(c1ccc(OC)cc1)c1ccc(OC)cc1)c1cn(CC(O)CN2CCN(C)CC2)c2ccccc12 (configuration not stated) was read as RORgamma inh inconclusive, SW480 rerep inconclusive, VP16 counter inconclusive, MCF10A rereplic inconclusive and IL1B secr inh -106*.
COc1cccc(-n2nc(-c3ccnn3-c3ccc(C)cc3)c(=O)n(C)c2=O)c1 was read as RORgamma inh -27%, SW480 rerep 2%, VP16 counter -8%, MCF10A rereplic inconclusive and IL1B secr inh -57*.
Screening Cc1ccc(Nc2nc(CSc3nnc(-c4cccnc4)n3-c3ccccc3F)cs2)cc1 returned RORgamma inh 4µM*, SW480 rerep -9%, VP16 counter -10%, MCF10A rereplic 10% and IL1B secr inh 11.
Screening O=C(N/C(=C/c1cccc(Br)c1)c1nc(=S)[nH][nH]1)c1ccccc1 returned RORgamma inh -33%, SW480 rerep 2%, VP16 counter inconclusive, MCF10A rereplic inconclusive and IL1B secr inh -100*.
O=C(O)c1cccc(N(CCO)CCO)c1 was read as RORgamma inh -5%, SW480 rerep -1%, VP16 counter 3%, MCF10A rereplic 2% and IL1B secr inh 5.
For CS(=O)(=O)c1nc(S(=O)(=O)c2ccc(Cl)cc2)c(N2CCC(O)CC2)s1 the results were RORgamma inh -15%, SW480 rerep -6%, VP16 counter 16%, MCF10A rereplic -9% and IL1B secr inh -58*.
`CCc1nnc(NC(=O)c2ccc(S(=O)(=O)N(C)c3ccccc3)cc2)o1` gave RORgamma inh 0.45µM*, SW480 rerep 15µM*, VP16 counter 0.56µM*, MCF10A rereplic 7% and IL1B secr inh 34.
Screening CCOC(=O)c1c(C)n(C)c2ccc(O)c(CN(C)C)c12 returned RORgamma inh 26%, SW480 rerep 0%, VP16 counter -5%, MCF10A rereplic inconclusive and IL1B secr inh -53*.
Screening COc1ccc(Br)cc1/C=C/C(=O)NCC(=O)O returned RORgamma inh -2%, SW480 rerep -22%, VP16 counter -6%, MCF10A rereplic 4% and IL1B secr inh -3.
`COc1cc2nc(Cl)nc(N3CCCCC3)c2cc1OC` gave RORgamma inh -3%, SW480 rerep 7%, VP16 counter -4%, MCF10A rereplic 1% and IL1B secr inh -61*.
Screening O=C(CNC(=S)NC(=O)c1ccccc1Br)c1ccccc1 returned RORgamma inh 20%, SW480 rerep 3%, VP16 counter -5%, MCF10A rereplic -5% and IL1B secr inh 16.
For CCOC(=O)C1(CCOc2ccccc2)CCN(Cc2ccc(O)c(OC)c2)CC1 the results were RORgamma inh 32%, SW480 rerep 0%, VP16 counter -3%, MCF10A rereplic 4% and IL1B secr inh -28.
For O=C(N/N=C/c1ccc2c(c1)OCO2)c1cc(-c2ccc(F)cc2)nc2ccccc12 the results were RORgamma inh inconclusive, SW480 rerep inconclusive, VP16 counter inconclusive, MCF10A rereplic 3.7µM* and IL1B secr inh -1.
For CNc1cncc(-c2cccc(O)c2)n1 the results were IL1B secr inh 0.
For COCCNC(=O)C1CCC(Cn2c(=S)[nH]c3ccccc3c2=O)CC1 (configuration not stated) the results were RORgamma inh -29%, SW480 rerep -6%, VP16 counter 15%, MCF10A rereplic 13% and IL1B secr inh 20.
